Assay results as given in ChEMBL document CHEMBL3988442, “University of Dundee, Small-Polar-MMV Screening Library” (2021).
Out of some 48,000 compounds screened, about 13,000 (27%) showed an effect of 50% or more. The list shows a part of the results.

test system: Wolbachia pipientis; assay: Anti-Wolbachia Cell-Based Screen; format: functional; parameters: scale not given: in the data most compounds retested in dose-response had high values; settings: 5 µM

Structure (SMILES)	Percent Effect [%]
Cc1cc(C2CCN(C(=O)c3cnn(C)c3)CC2)ccn1	94.31
CCNc1cc(N2CCN(C(=O)c3ccc(OC)cc3)CC2)nc(C)n1	4.812
CCc1cc(C)c(C(=O)N2CCCC2CC(=O)c2cnn(C)c2)o1 (stereo unspecified)	-2.154
O=c1n(Cc2cccc(C(F)(F)F)c2)nc2ncccn12	134.4
Cc1ccc(-c2cn[nH]c2C2CCCN(c3cc(N)ncn3)C2)cc1 (stereo unspecified)	-31.64
CC(C)NC(=O)CN(C1CC1)C(C)C1CC1 (stereo unspecified)	-3.628
CCN(CC)C(C(=O)NCc1ccc(N2CCCC2)nc1)C(C)C (stereo unspecified)	0.1706
Cc1cc(C(=O)N2CCC(O)(Cn3ccc4ccncc43)CC2)on1	111.8
CC(C)c1nc(C2CCCN2C(=O)CCn2cncn2)no1 (stereo unspecified)	104.8
CNC(=O)CCN1CCCC1c1ccccc1Br (stereo unspecified)	10.79
CCOCCN1CCN(CC(=O)N2CCCC2)CC1C (stereo unspecified)	-3.155
Cc1cc(C(=O)NCCC(C)C)ccc1NS(C)(=O)=O	2.329
O=C(C1CCOCC1)N1C[C@H]2CC[C@@H]1CN(C1Cc3ccccc3C1)C2	13.64
Cc1cccc2[nH]c(C3CCN(C(=O)c4cnc(O)cc4O)CC3)nc12	-25
Cc1c[nH]c(CN2CCCCC2CCc2cccc(O)c2)c(C)c1=O (stereo unspecified)	11.94
Cc1nnc(CCNC(=O)C2CC(=O)N(C(C)(C)C)C2)s1 (stereo unspecified)	-24.96
NC(=O)CCC1CCCN(c2ncnc3c2Cc2ccccc2OC3)C1 (stereo unspecified)	-12.56
Cc1ccc(C)c(N2CCN(CC3(O)CCNC3)CC2)c1 (stereo unspecified)	-4.262
OCCn1ncc2c1CN(CC1CCOc3ccccc3C1)C2 (stereo unspecified)	4.778
Cl.c1cnc2c(c1)cc([C@H]1CCCO1)n2CCN1CCOCC1	-5.726
CCn1ccnc1CN1CCCN(C(=O)c2cccc(C#N)c2)CC1	-3.279
Cc1nn(C)c(C)c1C1CCCN1C(=O)CCNc1ncccn1 (stereo unspecified)	2.112
Cc1cnn(C2CCCN(C(=O)c3ccnc(-n4cncn4)c3)C2)c1 (stereo unspecified)	91.3
Cc1ncc(CNC(=O)c2oc3ccccc3c2CN(C)C)s1	-2.973
CC(C)(C)c1csc(C2CCCCN2C(=O)CCn2cncn2)n1 (stereo unspecified)	-13.47
CC(C)(C)OC(=O)NC(C)(C)c1noc(CN2CCCCC2)n1	1.243
